# Reference: paper PMC7862700, “An all-to-all approach to the identification of sequence-specific readers for epigenetic DNA modifications on cytosine”
# Key:
# Assay in all cases: DAPPL (digital affinity profiling via proximity ligation, sequencing); 10 mM Tris-HCl pH 7.5, 50 mM NaCl, 1 mM DTT, 4% glycerol, room temperature, 30 min; GST-TFs on glutathione beads, 16-mer random dsDNA library, 0.1% formaldehyde crosslink after washing; high values mean tight binding
# Settings in all cases: protein: recombinant; tags: N-terminal GST; dsDNA, one strand shown
# FLI1 = target: T1, FLI1 (Homo sapiens, UniProt Q01543 1-452)
# T1 sequence: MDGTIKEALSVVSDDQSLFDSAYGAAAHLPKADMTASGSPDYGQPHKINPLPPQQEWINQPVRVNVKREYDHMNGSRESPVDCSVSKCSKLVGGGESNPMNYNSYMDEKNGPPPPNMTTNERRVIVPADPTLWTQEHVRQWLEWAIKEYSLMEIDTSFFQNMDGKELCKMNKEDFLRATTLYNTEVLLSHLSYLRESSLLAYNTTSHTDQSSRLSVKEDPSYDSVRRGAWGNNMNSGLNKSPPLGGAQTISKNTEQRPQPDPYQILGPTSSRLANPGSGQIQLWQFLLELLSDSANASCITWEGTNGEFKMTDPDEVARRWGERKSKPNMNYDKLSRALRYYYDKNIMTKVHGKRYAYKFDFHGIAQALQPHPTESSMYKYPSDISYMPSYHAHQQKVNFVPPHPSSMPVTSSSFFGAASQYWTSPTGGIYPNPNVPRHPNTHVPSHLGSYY
# Procedure, shortened: (§1)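 After expression in yeast as GST fusions, human transcription factors were bound to glutathione beads, DNA-barcoded and mixed with a tag-only sample. The pools were incubated with 200 nmole of a 16-mer random double-stranded DNA library in Tris/NaCl/DTT/glycerol buffer (30 min, room temperature), washed and crosslinked with 0.1% formaldehyde. Proximity ligation with BsaI/T4 ligase ran for 1 h at 37 °C, before PCR amplification and sequencing on an Illumina NextSeq500. Binding signal is a hexamer's read frequency for a factor divided by its frequency for the tag-only sample.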
# GABPA = target: T2, GABPA (Homo sapiens, UniProt Q06546 1-454)
# T2 sequence: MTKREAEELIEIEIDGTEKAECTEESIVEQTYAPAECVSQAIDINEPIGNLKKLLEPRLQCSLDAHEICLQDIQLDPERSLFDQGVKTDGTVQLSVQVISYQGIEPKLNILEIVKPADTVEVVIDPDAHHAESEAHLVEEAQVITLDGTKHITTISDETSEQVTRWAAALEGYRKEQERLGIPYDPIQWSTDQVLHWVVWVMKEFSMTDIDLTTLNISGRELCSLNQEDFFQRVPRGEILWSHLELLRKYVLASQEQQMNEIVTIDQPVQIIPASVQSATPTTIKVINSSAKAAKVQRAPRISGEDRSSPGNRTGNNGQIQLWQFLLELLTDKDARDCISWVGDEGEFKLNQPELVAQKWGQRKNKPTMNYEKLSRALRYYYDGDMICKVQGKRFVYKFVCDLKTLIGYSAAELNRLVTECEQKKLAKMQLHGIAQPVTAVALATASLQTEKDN
# Procedure, shortened: as §1
# ERG = target: T3, ERG (Homo sapiens, UniProt P11308 1-479)
# T3 sequence: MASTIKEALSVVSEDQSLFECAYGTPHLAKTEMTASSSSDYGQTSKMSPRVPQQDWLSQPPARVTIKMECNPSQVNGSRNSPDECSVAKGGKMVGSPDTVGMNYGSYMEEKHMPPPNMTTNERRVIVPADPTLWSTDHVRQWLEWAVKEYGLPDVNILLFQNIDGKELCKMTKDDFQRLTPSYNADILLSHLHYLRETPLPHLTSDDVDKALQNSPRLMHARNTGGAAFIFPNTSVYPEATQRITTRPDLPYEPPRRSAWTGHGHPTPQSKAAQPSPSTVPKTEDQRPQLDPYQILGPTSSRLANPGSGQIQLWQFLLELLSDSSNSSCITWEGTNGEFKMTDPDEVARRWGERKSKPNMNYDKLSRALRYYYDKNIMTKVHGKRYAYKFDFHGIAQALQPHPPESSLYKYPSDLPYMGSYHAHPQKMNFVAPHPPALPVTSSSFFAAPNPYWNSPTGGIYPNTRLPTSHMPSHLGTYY
# Procedure, shortened: as §1
# ELF1 = ELF1 (Homo sapiens, UniProt P32519 1-619)
# ELF1, sequence (P32519 whole entry): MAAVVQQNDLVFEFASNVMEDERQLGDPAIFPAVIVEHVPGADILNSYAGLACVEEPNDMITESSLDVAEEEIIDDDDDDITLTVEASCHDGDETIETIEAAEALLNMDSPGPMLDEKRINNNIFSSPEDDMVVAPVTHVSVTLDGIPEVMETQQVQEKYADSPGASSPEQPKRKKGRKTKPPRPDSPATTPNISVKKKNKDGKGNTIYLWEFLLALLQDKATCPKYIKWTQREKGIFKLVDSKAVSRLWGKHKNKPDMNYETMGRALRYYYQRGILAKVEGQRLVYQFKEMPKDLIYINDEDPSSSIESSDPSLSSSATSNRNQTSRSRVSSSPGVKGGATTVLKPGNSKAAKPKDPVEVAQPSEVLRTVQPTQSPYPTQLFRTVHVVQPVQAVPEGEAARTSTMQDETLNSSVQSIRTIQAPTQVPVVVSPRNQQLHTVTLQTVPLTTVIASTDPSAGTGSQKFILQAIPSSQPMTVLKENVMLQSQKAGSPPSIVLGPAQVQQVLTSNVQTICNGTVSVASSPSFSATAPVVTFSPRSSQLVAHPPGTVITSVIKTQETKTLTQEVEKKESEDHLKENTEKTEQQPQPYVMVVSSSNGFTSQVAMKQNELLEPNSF
# Procedure, shortened: as §1
# EHF = target: T4, EHF (Homo sapiens, UniProt Q9NZC4 1-300)
# T4 sequence: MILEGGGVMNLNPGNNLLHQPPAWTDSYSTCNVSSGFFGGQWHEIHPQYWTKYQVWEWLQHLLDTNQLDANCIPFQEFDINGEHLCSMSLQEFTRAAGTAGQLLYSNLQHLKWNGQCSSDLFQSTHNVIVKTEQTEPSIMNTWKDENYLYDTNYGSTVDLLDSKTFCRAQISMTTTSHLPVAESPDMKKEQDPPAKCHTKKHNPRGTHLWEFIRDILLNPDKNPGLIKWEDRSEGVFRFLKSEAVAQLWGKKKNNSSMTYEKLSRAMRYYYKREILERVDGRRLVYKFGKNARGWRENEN
# Procedure, shortened: as §1
# SPI1 = SPI1 (Homo sapiens, UniProt P17947 1-270)
# Procedure, shortened: as §1
# SPIB = SPIB (Homo sapiens, UniProt Q01892 1-262)
# SPIB, sequence (Q01892 whole entry): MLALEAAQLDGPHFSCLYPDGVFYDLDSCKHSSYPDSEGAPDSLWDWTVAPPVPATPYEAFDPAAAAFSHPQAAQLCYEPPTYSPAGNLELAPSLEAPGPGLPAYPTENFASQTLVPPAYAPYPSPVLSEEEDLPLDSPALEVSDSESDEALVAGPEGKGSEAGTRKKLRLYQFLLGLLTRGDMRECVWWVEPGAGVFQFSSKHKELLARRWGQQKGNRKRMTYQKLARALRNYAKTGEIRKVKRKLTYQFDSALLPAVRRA
# Procedure, shortened: as §1
# ELK3 = target: T5, ELK3 (Homo sapiens, UniProt P41970 1-407)
# T5 sequence: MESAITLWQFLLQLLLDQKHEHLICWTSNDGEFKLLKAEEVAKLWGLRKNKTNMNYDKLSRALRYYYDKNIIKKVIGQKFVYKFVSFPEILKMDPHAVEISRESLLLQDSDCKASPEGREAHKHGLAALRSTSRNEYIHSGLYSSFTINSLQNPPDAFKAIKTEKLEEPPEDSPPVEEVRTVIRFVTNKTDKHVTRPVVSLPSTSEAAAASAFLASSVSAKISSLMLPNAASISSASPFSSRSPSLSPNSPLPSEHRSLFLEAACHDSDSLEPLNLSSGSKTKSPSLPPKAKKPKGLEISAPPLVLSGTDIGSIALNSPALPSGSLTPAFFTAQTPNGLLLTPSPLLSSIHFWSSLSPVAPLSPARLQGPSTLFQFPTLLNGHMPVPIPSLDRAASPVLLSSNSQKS
# Procedure, shortened: as §1
# FEV = target: T6, FEV (Homo sapiens, UniProt Q99581 1-238)
# T6 sequence: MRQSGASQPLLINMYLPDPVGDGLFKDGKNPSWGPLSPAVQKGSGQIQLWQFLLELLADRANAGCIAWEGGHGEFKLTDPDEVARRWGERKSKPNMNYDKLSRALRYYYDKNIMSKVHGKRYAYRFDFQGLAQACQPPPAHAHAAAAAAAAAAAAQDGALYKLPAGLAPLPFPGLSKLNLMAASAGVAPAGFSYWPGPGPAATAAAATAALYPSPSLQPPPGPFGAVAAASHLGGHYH
# Procedure, shortened: as §1
sequence,measurement,setting,value
GGTTTT,binding signal,FLI1,"1.22 fold enrichment (6-mer frequency, TF over GST control)"
same,binding signal,GABPA,"1.2 fold enrichment (6-mer frequency, TF over GST control)"
same,binding signal,ERG,"1.1 fold enrichment (6-mer frequency, TF over GST control)"
same,binding signal,ELF1,"1.11 fold enrichment (6-mer frequency, TF over GST control)"
same,binding signal,EHF,"1.08 fold enrichment (6-mer frequency, TF over GST control)"
same,binding signal,SPI1,"1.24 fold enrichment (6-mer frequency, TF over GST control)"
same,binding signal,SPIB,"1.05 fold enrichment (6-mer frequency, TF over GST control)"
same,binding signal,ELK3,"1.04 fold enrichment (6-mer frequency, TF over GST control)"
same,binding signal,FEV,"1.13 fold enrichment (6-mer frequency, TF over GST control)"
